Data as given in PubChem BioAssay (EPA / NIEHS).
Inconclusive results are not listed. Activity calls are given as the source filed them. How the source made its calls, unless noted: active means hit-call score of the fitted dose curve at least 0.9, where 1 is the maximum; inactive means score below 0.9.

Experiments:
[1] = IUF_NPC1_viability_72hr: Viability Assessment at 72 hours in the Leibniz Research Institute for Environmental Medicine (IUF) Neural Progenitor Cell Proliferation Assay (NPC1) (AID 2284209)
Procedure, shortened: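 Three-day continuous exposure of human neural progenitor spheres under EGF/FGF-driven proliferation; cell viability scored by alamar blue signal versus DMSO.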

[2] = CCTE_Mundy_HCI_Cortical_Synap_Neur_Matur_NeuriteSpotCountPerNeuriteLength: CCTE's Synaptogenesis and Neurite Maturation Assay in rat cortical cells for Neurite Spot Count per Neurite Length, Mundy Lab (AID 2284210)
Procedure, shortened: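 Neurite-associated synapse density (synaptophysin puncta per unit neurite length) is measured by fluorescence high-content imaging in rat cortical cultures treated from DIV 7 and fixed at DIV 12, with DMSO as negative control.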

[3] = CCTE_Mundy_HCI_Cortical_Synap_Neur_Matur_BPCount: CCTE's Synaptogenesis and Neurite Maturation Assay in rat cortical cells for Branch Point Count, Mundy Lab (AID 2284211)
Procedure, shortened: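 In this multiplexed morphology assay, cortical cells from rat receive chemicals at DIV 7 and are fixed at DIV 12, then immunostained and imaged; branch points are counted, with DMSO as baseline.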

[4] = CCTE_Mundy_HCI_Cortical_NOG_NeuriteCount: CCTE's Neurite Outgrowth Assay in rat cortical cells for Neurite Count, Mundy Lab (AID 2284212);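 further: cells fixed about two days after chemical exposure began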
Procedure, shortened: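 Rat cortical primary cells; compound added 2 h post-plating, 1/10 dilution of working solution. Anti-betaIII-tubulin/AF488 ICC; ArrayScan neurite count vs DMSO.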

[5] = CCTE_Mundy_HCI_Cortical_NOG_NeuriteLength: CCTE's Neurite Outgrowth Assay in rat cortical cells for Neurite Length, Mundy Lab (AID 2284213)
Procedure, shortened: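 First, rat primary cortical cells were plated and, 2 h later, given test chemical as a 1/10 dilution. Finally, βIII-tubulin immunostaining enabled automated imaging of neurite length.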

[6] = CCTE_Mundy_HCI_Cortical_Synap_Neur_Matur_NeuriteLength: CCTE's Synaptogenesis and Neurite Maturation Assay in rat cortical cells for Neurite Length, Mundy Lab (AID 2284214)
Procedure, shortened: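 DMSO-normalised neurite length, from high-content imaging of anti-MAP2-stained rat cortical cells fixed at DIV 12. Glia were suppressed with AraC (DIV 5) before chemical exposure from DIV 7.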

[7] = CCTE_Mundy_HCI_Cortical_Synap_Neur_Matur_NeuriteSpotCountPerNeuron: CCTE's Synaptogenesis and Neurite Maturation Assay in rat cortical cells for Neurite Spot Count per Neuron Count, Mundy Lab (AID 2284215)
Procedure, shortened: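 Synapse density is scored as synaptophysin spots along neurites per neuron in fixed rat cortical neurons, measured at DIV 12 after chemical dosing at DIV 7. DMSO is the negative control and activity baseline.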

[8] = CCTE_Mundy_HCI_Cortical_Synap_Neur_Matur_NeuriteCount: CCTE's Synaptogenesis and Neurite Maturation Assay in rat cortical cells for Neurite Count, Mundy Lab (AID 2284222);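 further: exposure from day 7 to day 12 in vitro with readout at day 12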
Procedure, shortened: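 Chemical exposure runs DIV 7–12 in rat cortical cultures, glia suppressed by AraC at DIV 5; measurement is at DIV 12. Imaging-derived neurite counts are fitted against DMSO baseline.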

[9] = CCTE_Mundy_HCI_Cortical_Synap_Neur_Matur_CellBodySpotCount: CCTE's Synaptogenesis and Neurite Maturation Assay in rat cortical cells for Cell Body Spot Count, Mundy Lab (AID 2284223)
Procedure, shortened: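 Synapse number at neuronal cell bodies was quantified as synaptophysin puncta per neuron in rat cortical cultures exposed from DIV 7 to DIV 12. Values were normalised to DMSO.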

[10] = UKN2_HCS_IMR90_cell_viability: Viability Assessment in the University of Konstanz (UKN) Leist Lab Neural Crest Cell Migration Assay in human induced IMR90 Pluripotent Stem Cells (UKN2) (AID 2284233);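 further: viability of neural crest cells differentiated from IMR90 iPSC measured by calcein-AM fluorescence imaging; cells exposed to compound for 24 h after a 24 h migration phase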
Procedure, shortened: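 cMINC format, iPSC-derived neural crest (IMR90); 24 h migration (EGF/FGF, N2-S), then 24 h toxicant. Calcein-AM/H-33342 stain 30 min; fluorescence intensity by HCS; DMSO-normalised, bidirectional fitting.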

[11] = CCTE_Mundy_HCI_Cortical_NOG_BPCount: CCTE's Neurite Outgrowth Assay in rat cortical cells for Branch Point Count, Mundy Lab (AID 2284237)
Procedure, shortened: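 Measured 50.33 h after dosing, this morphology endpoint uses rat primary cortical cultures labelled for betaIII-tubulin. Branch points are quantified by high-content imaging, with DMSO as negative control and baseline.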

[12] = CCTE_Mundy_HCI_hNP1_Casp3_7: CCTE's Caspase-Glo 3/7 Assay in human neuroprogenitor cells for Apoptosis, Mundy Lab (AID 2284240)
Procedure, shortened: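 Neuroepithelial-lineage stem cells from WA09 embryonic cells were treated with chemicals after 40–44 h of culture. Twenty-four hours later, caspase-3/7 activation was detected luminescently after a 30 min room-temperature reagent step, with DMSO as baseline.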

[13] = IUF_NPC2c_oligodendrocyte_migration_120hr: Leibniz Research Institute for Environmental Medicine (IUF) 120-hour Neural Progenitor Cell Migration Assay for Oligodendrocyte Migration (NPC2c) (AID 2284297);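 further: O4-positive oligodendrocyte migration distance divided by radial glia migration distance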
Procedure, shortened: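 Primary hNPC spheres migrating on extracellular matrix, exposed five days to a 7-point dilution series with solvent control. Oligodendrocyte migration was scored by high-content imaging of O4 immunostaining and expressed relative to radial glia distance.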

[14] = IUF_NPC2a_radial_glia_migration_120hr: Leibniz Research Institute for Environmental Medicine (IUF) 120-hour Neural Progenitor Cell Migration Assay for Radial Glia Migration (NPC2a) (AID 2284298)
Procedure, shortened: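 In this multiplexed test, fetal hNPC spheres migrate radially on poly-D-lysine/laminin in N2 medium (37C, 5% CO2, pH 7.2-7.6) under continuous compound exposure over five days. Migration is scored at 120 h from automated Hoechst nuclear imaging.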

[15] = IUF_NPC2a_radial_glia_migration_72hr: Leibniz Research Institute for Environmental Medicine (IUF) 72-hour Neural Progenitor Cell Migration Assay for Radial Glia Migration (NPC2a) (AID 2284299)
Procedure, shortened: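 Spheres of human primary neural progenitors migrate on poly-D-lysine/laminin under compound exposure at 37C, 5% CO2. The 72 h radial glia migration distance comes from brightfield images, measured manually.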

[16] = IUF_NPC2b_neuronal_migration_120hr: Leibniz Research Institute for Environmental Medicine (IUF) 120-hour Neural Progenitor Cell Migration Assay for Neuron Migration (NPC2b) (AID 2284300)
Procedure, shortened: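 Neurons identified by TUBB3 immunostaining and Hoechst nuclei; migration distance measured automatically on fixed wells at 120 h, normalized to glia migration. Exposure spanned five days of differentiation in N2 medium, seven test concentrations.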

[17] = IUF_NPC3_neuronal_differentiation_120hr: Leibniz Research Institute for Environmental Medicine (IUF) 120-hour Neuronal Differentiation Assay (NPC3) (AID 2284301)
Procedure, shortened: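 Neuronal differentiation of primary human neural progenitors measured by high-content imaging: percent TUBB3+ of Hoechst+ nuclei within migrated area at 120 h, seven-point serial dilution plus solvent control, gain or loss relative to DMSO.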

[18] = IUF_NPC4_neurite_length_120hr: Leibniz Research Institute for Environmental Medicine (IUF) 120-hour Neuronal Morphology Assay for Neurite Length (NPC4) (AID 2284302)
Procedure, shortened: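 Neurons from differentiating human fetal neural progenitor spheres are scored for average neurite length after five days of compound exposure. Fitting uses DMSO as negative control.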

[19] = IUF_NPC5_oligodendrocyte_differentiation_120hr: Leibniz Research Institute for Environmental Medicine (IUF) 120-hour Oligodendrocyte Differentiation Assay (NPC5) (AID 2284304; active means hit-call score of the fitted dose curve at least 0.9, where 1 is the maximum;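 further: primary human fetal neural progenitor spheres plated to migrate and differentiate; share of O4-positive cells among Hoechst nuclei found by CNN image analysis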)
Procedure, shortened: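 Human primary NPC neurospheres migrating and differentiating on laminin for 120 h under continuous compound exposure (serial dilution, solvent control). Endpoint: percent O4+ oligodendrocytes among Hoechst nuclei, detected by CNN image analysis, with DMSO as negative control.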

[20] = IUF_NPC4_neurite_area_120hr: Leibniz Research Institute for Environmental Medicine (IUF) 120-hour Neuronal Morphology Assay for Neurite Area (NPC4) (AID 2284305; active means hit-call score of the fitted dose curve at least 0.9, where 1 is the maximum)
Procedure, shortened: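 Endpoint at 120 h: automated imaging of TUBB3/Hoechst-stained differentiating human neural progenitor spheres, neurite area per neuron from skeletonization. DMSO solvent control, not above 0.1%, set the baseline; medium was half-replaced on day 3.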

[21] = IUF_NPC2-5_cytotoxicity_72hr: Cytotoxicity Assessment at 72 hours in the Leibniz Research Institute for Environmental Medicine (IUF) Neural Progenitor Cell Migration and Differentiation Assay for Cytotoxicity (NPC2-5) (AID 2284306; active means hit-call score of the fitted dose curve at least 0.9, where 1 is the maximum;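 further: LDH release into supernatant measured by resorufin fluorescence marking membrane damage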)
Procedure, shortened: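 Primary human neural progenitor spheres migrate and differentiate on laminin. Compound is present from the start of differentiation, with DMSO kept at or below 0.1%. At 72 h, supernatant LDH is quantified fluorometrically, with values fitted in the positive direction.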

[22] = IUF_NPC2-5_cytotoxicity_120hr: Cytotoxicity Assessment at 120 hours in the Leibniz Research Institute for Environmental Medicine (IUF) Neural Progenitor Cell Migration and Differentiation Assay (NPC2-5) (AID 2284307; active means hit-call score of the fitted dose curve at least 0.9, where 1 is the maximum)
Procedure, shortened: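 Fluorescence (RFU) from LDH-driven resazurin reduction in medium supernatants measured loss of membrane integrity after 120 h of compound exposure of differentiating primary human neural progenitor spheres on an extracellular matrix.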

[23] = IUF_NPC2-5_cell_number_120hr: Cell Number Assessment at 120 hours in the Leibniz Research Institute for Environmental Medicine (IUF) Neural Progenitor Cell Migration and Differentiation Assay (NPC2-5) (AID 2284308);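 further: count of Hoechst-stained nuclei in migration zone around plated human neural progenitor spheres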
Procedure, shortened: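 Cell number is taken as all Hoechst-positive nuclei detected in the area into which cells migrate out of the sphere, scored at 120 h and referenced to DMSO solvent control, which was kept at no more than 0.1%.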

[24] = IUF_NPC2-5_viability_120hr: Viability Assessment at 120 hours in the Leibniz Research Institute for Environmental Medicine (IUF) Neural Progenitor Cell Migration and Differentiation Assay (NPC2-5) (AID 2284312)
Procedure, shortened: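 Human fetal (GW 16-19) neural progenitor spheres of 0.3 mm were plated on poly-D-lysine/laminin in N2 differentiation medium and exposed from day 0 for 120 h, with half-medium refresh at day 3. Viability was read as alamar blue resazurin-to-resorufin fluorescence against DMSO.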

[25] = CCTE_Mundy_HCI_iCellGluta_NOG_NeuriteLength: CCTE's Neurite Outgrowth Assay in iCellGluta cells for Neurite Length, Mundy Lab (AID 2284318; active means hit-call score of the fitted dose curve at least 0.9, where 1 is the maximum)
Procedure, shortened: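 Automated high-content imaging of betaIII-tubulin (Alexa Fluor-488) and Hoechst-stained cells gave neurite length, normalized to the DMSO baseline.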

[26] = IUF_NPC1_cytotoxicity_72hr: Cytotoxicity Assessment at 72 hours in the Leibniz Research Institute for Environmental Medicine (IUF) Neural Progenitor Cell Proliferation Assay (NPC1) (AID 2284332; active means hit-call score of the fitted dose curve at least 0.9, where 1 is the maximum;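 further: rising LDH signal means more cytotoxicity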)
Procedure, shortened: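 Readout is fluorescence from LDH-dependent resazurin conversion, sampled from culture medium after compound contact lasting 72 h. Each well holds one 0.25-0.35 mm human progenitor sphere kept at 37C, 5% CO2 with EGF and FGF.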

[27] = CCTE_Mundy_HCI_iCellGluta_NOG_NeuronCount: CCTE's Neurite Outgrowth Assay in iCellGluta cells for Neuron Count, Mundy Lab (AID 2284340; active means hit-call score of the fitted dose curve at least 0.9, where 1 is the maximum;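 further: cells fixed about 48 h after compound addition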)
Procedure, shortened: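 Neuron count read by automated high-content imaging of Hoechst 33342 and betaIII-tubulin/Alexa Fluor-488 labelling in human iPSC glutamatergic neurons. Activity fitted relative to DMSO.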

[28] = CCTE_Mundy_HCI_iCellGluta_NOG_NeuriteCount: CCTE's Neurite Outgrowth Assay in iCellGluta cells for Neurite Count, Mundy Lab (AID 2284342; active means hit-call score of the fitted dose curve at least 0.9, where 1 is the maximum;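 further: chemical exposure about 48 hours starting 2 hours after plating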)

[Cl-].[Cl-].[NH2-].[NH2-].[Pt+4]
outcome [1]: inactive | outcome [2]: inactive | AC50 [3]: 0.029 µM (active) | outcome [4]: inactive | outcome [5]: inactive | outcome [6]: inactive | outcome [7]: inactive | outcome [8]: inactive | outcome [9]: inactive | outcome [10]: inactive | outcome [11]: inactive | outcome [12]: inactive | outcome [13]: inactive | outcome [14]: inactive | outcome [15]: inactive | outcome [16]: inactive | AC50 [17]: 9.95 µM (active) | AC50 [18]: 33.2 µM (active) | outcome [19]: inactive | outcome [20]: inactive | AC50 [21]: 34.7 µM (active) | outcome [22]: inactive | AC50 [23]: 28.4 µM (active) | outcome [24]: inactive | AC50 [25]: 26 µM (active) | outcome [26]: inactive | AC50 [27]: 85.7 µM (active) | AC50 [28]: 70 µM (active)
